In PubChem BioAssay AID1159580 (chemical genetic matrix, 2015):
Among all 5,500 compounds or so, about 2,000 (36%) were called active. About 18% were inconclusive and are not listed. No stated cut-off is given here; in the data, active means normalized growth mostly below about 0.91 (no sharp cut-off); inconclusive means no clear call, values can overlap the other calls; inactive means mostly above about 0.92. The list shows a part of the results.

Experiment: chemical genetic growth profiling, strain panel (AID 1159580);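 further: tested at 20 µM; growth read once vehicle control cultures reached saturation at 30 °C; 1 = growth at the plate median or of vehicle wells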
Conditions: growth OD

Measured: normalized growth

C[N+]12CCC(CC1)C(OC(=O)C(O)(c1ccccc1)c1ccccc1)C2 (configuration not stated)
inactive: S. cerevisiae deletion strains, locus YJR075W, strain HOC1, stronger effect = lower value 0.982 | S. cerevisiae deletion strains, locus YKL009W, strain mrt4, stronger effect = lower value 0.998 | S. cerevisiae deletion strains, locus YKL068W, stronger effect = lower value 0.985 | S. cerevisiae deletion strains, locus YKL085W, strain MDH1 (second series), stronger effect = lower value 0.994 | S. cerevisiae deletion strains, locus YKL085W, strain MDH1, stronger effect = lower value 0.994 | S. cerevisiae deletion strains, locus YKL160W, strain elf1, stronger effect = lower value 0.962 | S. cerevisiae deletion strains, locus YKL190W, strain CNB1, stronger effect = lower value 1 | S. cerevisiae deletion strains, locus YKR001C, strain vps1, stronger effect = lower value 0.958 | S. cerevisiae deletion strains, locus YKR026C, strain gcn3, stronger effect = lower value 0.984 | S. cerevisiae deletion strains, locus YKR091W, strain srl3, stronger effect = lower value 0.972 | S. cerevisiae deletion strains, locus YLL001W, strain dnm1, stronger effect = lower value 0.922 | S. cerevisiae deletion strains, locus YLL026W, stronger effect = lower value 0.975 | S. cerevisiae deletion strains, locus YLL041C, strain sdh2, stronger effect = lower value 1 | S. cerevisiae deletion strains, locus YLR027C, strain aat2, stronger effect = lower value 0.977 | S. cerevisiae deletion strains, locus YLR039C, strain RIC1, stronger effect = lower value 1.02 | S. cerevisiae deletion strains, locus YLR058C, strain SHM2, stronger effect = lower value 0.985 | S. cerevisiae deletion strains, locus YLR102C, strain apc9, stronger effect = lower value 0.987 | S. cerevisiae deletion strains, locus YLR113W, strain HOG1, stronger effect = lower value 0.975 | S. cerevisiae deletion strains, locus YLR221C, strain rsa3, stronger effect = lower value 0.929 | S. cerevisiae deletion strains, locus YLR258W, strain gsy2, stronger effect = lower value 0.979 | S. cerevisiae deletion strains, locus YLR262C, strain YPT6 (second series), stronger effect = lower value 0.955 | S. cerevisiae deletion strains, locus YLR262C, strain YPT6, stronger effect = lower value 1 | S. cerevisiae deletion strains, locus YLR268W, strain sec22, stronger effect = lower value 0.906 | S. cerevisiae deletion strains, locus YLR320W, strain mms22, stronger effect = lower value 0.952 | S. cerevisiae deletion strains, locus YLR330W, strain CHS5, stronger effect = lower value 0.995 | S. cerevisiae deletion strains, locus YLR342W, strain FKS1 (second series), stronger effect = lower value 1.01 | S. cerevisiae deletion strains, locus YLR342W, strain FKS1, stronger effect = lower value 0.989 | S. cerevisiae deletion strains, locus YLR357W, strain rsc2, stronger effect = lower value 0.983 | S. cerevisiae deletion strains, locus YLR370C, strain arc18, stronger effect = lower value 0.966 | S. cerevisiae deletion strains, locus YLR371W, strain rom2, stronger effect = lower value 0.977 | S. cerevisiae deletion strains, locus YLR384C, strain iki3, stronger effect = lower value 0.985 | S. cerevisiae deletion strains, locus YLR418C, strain cdc73, stronger effect = lower value 0.955 | S. cerevisiae deletion strains, locus YML016C, strain PPZ1, stronger effect = lower value 0.989 | S. cerevisiae deletion strains, locus YML032C, strain rad52, stronger effect = lower value 0.96 | S. cerevisiae deletion strains, locus YML120C, strain ndi1, stronger effect = lower value 0.939 | S. cerevisiae deletion strains, locus YML124C, strain tub3, stronger effect = lower value 0.985 | S. cerevisiae deletion strains, locus YMR058W, strain fet3, stronger effect = lower value 0.981 | S. cerevisiae deletion strains, locus YMR078C, strain ctf18, stronger effect = lower value 0.977 | S. cerevisiae deletion strains, locus YMR125W, strain sto1, stronger effect = lower value 0.924 | S. cerevisiae deletion strains, locus YMR129W, stronger effect = lower value 1.01 | S. cerevisiae deletion strains, locus YMR205C, strain PFK2, stronger effect = lower value 0.948 | S. cerevisiae deletion strains, locus YMR223W, strain ubp8, stronger effect = lower value 1.01 | S. cerevisiae deletion strains, locus YMR231W, strain pep5, stronger effect = lower value 1 | S. cerevisiae deletion strains, locus YMR263W, strain SAP30, stronger effect = lower value 0.985 | S. cerevisiae deletion strains, locus YMR307W, strain GAS1, stronger effect = lower value 1 | S. cerevisiae deletion strains, locus YNL067W, strain RPL9B, stronger effect = lower value 0.978 | S. cerevisiae deletion strains, locus YNL071W, strain lat1, stronger effect = lower value 1 | S. cerevisiae deletion strains, locus YNL128W, strain TEP1, stronger effect = lower value 0.998 | S. cerevisiae deletion strains, locus YNL153C, strain GIM3, stronger effect = lower value 0.98 | S. cerevisiae deletion strains, locus YNL183C, strain NPR1, stronger effect = lower value 0.932 | S. cerevisiae deletion strains, locus YNL209W, strain ssb2, stronger effect = lower value 0.978 | S. cerevisiae deletion strains, locus YNL233W, strain BNI4, stronger effect = lower value 0.978 | S. cerevisiae deletion strains, locus YNL248C, strain rpa49, stronger effect = lower value 0.984 | S. cerevisiae deletion strains, locus YNL250W, strain rad50, stronger effect = lower value 0.985 | S. cerevisiae deletion strains, locus YNL271C, strain bni1, stronger effect = lower value 0.974 | S. cerevisiae deletion strains, locus YNL298W, strain CLA4, stronger effect = lower value 0.984 | S. cerevisiae deletion strains, locus YNL307C, strain MCK1, stronger effect = lower value 0.969 | S. cerevisiae deletion strains, locus YNL322C, strain KRE1 (second series), stronger effect = lower value 0.966 | S. cerevisiae deletion strains, locus YNL322C, strain KRE1, stronger effect = lower value 0.998 | S. cerevisiae deletion strains, locus YNR049C, strain mso1, stronger effect = lower value 0.973 | S. cerevisiae deletion strains, locus YNR052C, strain pop2, stronger effect = lower value 0.986 | S. cerevisiae deletion strains, locus YOL006C, strain TOP1, stronger effect = lower value 0.965 | S. cerevisiae deletion strains, locus YOL012C, strain htz1 0.92 | S. cerevisiae deletion strains, locus YOL147C, strain pex11, stronger effect = lower value 0.985 | S. cerevisiae deletion strains, locus YOR001W, strain rrp6, stronger effect = lower value 1.04 | S. cerevisiae deletion strains, locus YOR061W, strain CKA2, stronger effect = lower value 0.99 | S. cerevisiae deletion strains, locus YOR069W, strain VPS5, stronger effect = lower value 0.986 | S. cerevisiae deletion strains, locus YOR070C, strain gyp1, stronger effect = lower value 0.985 | S. cerevisiae deletion strains, locus YOR080W, strain dia2, stronger effect = lower value 0.97 | S. cerevisiae deletion strains, locus YOR083W, strain WHI5, stronger effect = lower value 0.965 | S. cerevisiae deletion strains, locus YOR106W, strain vam3, stronger effect = lower value 0.951 | S. cerevisiae deletion strains, locus YOR136W, strain idh2, stronger effect = lower value 0.979 | S. cerevisiae deletion strains, locus YOR144C, strain elg1, stronger effect = lower value 0.984 | S. cerevisiae deletion strains, locus YOR184W, strain ser1, stronger effect = lower value 0.96 | S. cerevisiae deletion strains, locus YOR231W, strain MKK1, stronger effect = lower value 0.98 | S. cerevisiae deletion strains, locus YOR265W, strain rbl2, stronger effect = lower value 0.986 | S. cerevisiae deletion strains, locus YOR270C, strain vph1, stronger effect = lower value 0.995 | S. cerevisiae deletion strains, locus YOR290C, strain snf2, stronger effect = lower value 0.966 | S. cerevisiae deletion strains, locus YOR316C, strain cot1, stronger effect = lower value 0.975 | S. cerevisiae deletion strains, locus YPL051W, strain arl3, stronger effect = lower value 0.987 | S. cerevisiae deletion strains, locus YPL055C, strain LGE1, stronger effect = lower value 0.992 | S. cerevisiae deletion strains, locus YPL078C, strain atp4, stronger effect = lower value 0.958 | S. cerevisiae deletion strains, locus YPL106C, strain sse1, stronger effect = lower value 0.94 | S. cerevisiae deletion strains, locus YPL240C, strain hsp82, stronger effect = lower value 0.996 | S. cerevisiae deletion strains, locus YPL241C, strain CIN2, stronger effect = lower value 0.996 | S. cerevisiae deletion strains, locus YPL256C, strain CLN2, stronger effect = lower value 0.959 | S. cerevisiae deletion strains, locus YPR119W, strain clb2, stronger effect = lower value 0.983 | S. cerevisiae deletion strains, locus YPR141C, strain kar3, stronger effect = lower value 0.967 | S. cerevisiae deletion strains, locus YPR163C, strain tif3, stronger effect = lower value 0.973 | S. cerevisiae deletion strains, locus YPR167C, strain met16, stronger effect = lower value 0.978 | S. cerevisiae deletion strains, strain wtn01, stronger effect = lower value 0.964 | S. cerevisiae strains, strain wild type, stronger effect = lower value 0.992
